Rows were chosen to be rich in hits. Some 2.9% of all compounds tested hit in one or more screens of this group.
Vif inh: HIV Vif inhibition. inhibition, % at 7.49 µM. hit rate 0.35% among 340,000. HEK293T cells, Vif self-association by quenched fluorescence, imaging, 24 h. AID 602346; in the data active = inhibition above about 50%, passing the limit was not always enough
Glyco luc inh: blocks N-linked glycosylation in D54 reporter cells | hit rate 0.23% among 360,000 | AID 588692 | reporter increase, % at 12.5 µM | D54 ERlucT glycosylation luciferase reporter, 24 h; percent of 100 nM tunicamycin response;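 active = mean luciferase reporter signal, scaled so untreated is 0 and the glycosylation-blocking control 100, at or above a set limit in every replicate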;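 note: luciferase carries N-glycosylation sites so blocking glycosylation raises the light; 0% = median of neutral control wells and 100% = median of 100 nM tunicamycin wells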
Wnt act: activates Wnt/beta-catenin signaling in a reporter cell assay; activator, plate reader; activation, % at 9.35 µM; hit rate 1.2% among 300,000; AID 743398; in the data active = activation above about 30%, passing the limit was not always enough;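 note: 0% = neutral control wells and 100% = positive control wells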
esBAF inh: inhibitors of esBAF chromatin remodeling in mouse ES cells; reporter increase, % at 12.5 µM; Bmi1-luciferase knock-in reporter, 24 h; 100% = twice the neutral-well signal; hit rate 2% among 350,000; in the data active = activation above about 40%;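 note: 0% = median of the plate's neutral control wells and 100% = double that signal; a rise in the Bmi1 reporter signal indicates esBAF inhibition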
MITF TRPM1 HTS: activators of MITF-driven TRPM1 promoter activity in SK-MEL-5 cells; SK-MEL-5 TRPM1-promoter luciferase, 24 h; % of positive control, neutral wells = 0; activation, % at 12.5 µM; hit rate 0.75% among 300,000; AID 588334;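 active = mean activation of at least 80% with every replicate also reaching 80%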;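 note: 0% = neutral control wells and 100% = parthenolide positive control wells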
PvdQ inh: P. aeruginosa PvdQ acylase inhibition; purified PvdQ acylase, fluorescence plate reader; inhibition, % at 10 µM; hit rate 0.063% among 340,000; AID 488965; in the data active = inhibition above about 30%, passing the limit was not always enough;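 note: 0% = vehicle neutral wells and 100% = reference inhibitor wells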
Numbers without * were called inactive.

Screening CCOC(=O)c1nn(-c2ccc(C)cc2)cc1C(=O)c1ccccc1 returned Vif inh inconclusive, Glyco luc inh -8, esBAF inh 79* and PvdQ inh 13.
For O=C1N=C(N2CCCCC2)S/C1=C\c1ccc(Br)cc1 the results were Vif inh -10, Glyco luc inh 11, Wnt act 0, esBAF inh 31 and PvdQ inh -12.
For COc1ccc(S(=O)(=O)N(C)C[C@@H]2OCCCC[C@H](C)Oc3ccc(NC(=O)Nc4c(C)noc4C)cc3C(=O)N([C@H](C)CO)C[C@@H]2C)cc1 the results were esBAF inh -5.
Cc1cc(Cl)n2ncc(-c3ccccc3)c2n1 was read as Vif inh 0, Glyco luc inh -2, Wnt act -3, esBAF inh 48* and PvdQ inh -26.
Screening O=C(Nc1ccc(Cl)cc1)c1ccc2c(=O)n3c(nc2c1)CCCCC3 returned Vif inh -5, Glyco luc inh -1, Wnt act 1, esBAF inh 50* and PvdQ inh -13.
For CN1C2CCC1/C(=C\c1ccc(F)cc1)C(=O)/C2=C/c1ccc(F)cc1 the results were Vif inh -1, Glyco luc inh 20, Wnt act -2, MITF TRPM1 HTS -29 and PvdQ inh 5.
For C[C@H]1CN([C@@H](C)CO)C(=O)c2cccc(NC(=O)Nc3ccc(F)cc3)c2O[C@H]1CN(C)C(=O)NC1CCCCC1 the results were esBAF inh 2.
Screening COc1ccccc1NC(=O)c1oc2ccccc2c1NC(=O)c1cc(OC)c(OC)c(OC)c1 returned Vif inh 5, Glyco luc inh 12, Wnt act -4, esBAF inh 6, MITF TRPM1 HTS -14 and PvdQ inh -7.
For O=S(=O)(Cc1ccccc1)NCC[C@@H]1CC[C@@H](NS(=O)(=O)c2ccc(F)cc2)[C@H](CO)O1 the results were esBAF inh -4.
Screening COC1=Nc2ccccc2N2CCN=C12 returned Vif inh -5 and Glyco luc inh 1.
Cc1ccc(-c2csc(NC(=O)CSc3nc(C)cs3)n2)cc1 was read as Vif inh -5, Glyco luc inh 1, Wnt act 6, esBAF inh 45*, MITF TRPM1 HTS 46 and PvdQ inh 6.
For C[C@H](NC(=O)[C@H]1[C@H](CO)[C@H]2Cn3c(ccc(-c4cccnc4)c3=O)[C@@H]1N2C)c1ccccc1 the results were esBAF inh 2.
Screening Cc1cc(=O)oc2cc(NC(=O)c3cc(F)ccc3F)ccc12 returned Vif inh -3, Glyco luc inh 0, Wnt act 44*, esBAF inh 53*, MITF TRPM1 HTS 64 and PvdQ inh -2.
`COc1ccc(NC(=O)Nc2ccc3c(c2)CC(=O)N([C@H](C)CO)C[C@H](C)[C@H](CN(C)S(=O)(=O)c2ccc(F)cc2)O3)cc1` gave esBAF inh -1.
Screening O=c1c(Cl)c(Nc2cccc(Cl)c2)cnn1-c1nc2ccccc2s1 returned Vif inh -10, Glyco luc inh -15, Wnt act 3, MITF TRPM1 HTS 12 and PvdQ inh -18.
For O=C(COc1ccc(C(=O)c2ccccc2)cc1)Nc1ncccc1O the results were Vif inh -5, Glyco luc inh 1, Wnt act 3, MITF TRPM1 HTS 5 and PvdQ inh -21.
For Clc1ccc(-c2cn3c(n2)CCC3)cc1 the results were Vif inh 1, Glyco luc inh -1, MITF TRPM1 HTS 92* and PvdQ inh -8.
Cn1cnc(CCNC(=O)[C@@H]2[C@@H](CO)[C@@H]3Cn4c(cccc4=O)[C@@H]3N2C(=O)Nc2ccccc2)c1 was read as esBAF inh 5.
`COC(=O)C[C@@H]1CC[C@H]2[C@@H](COC[C@H](O)CN2C(=O)Nc2cccc(F)c2)O1` gave esBAF inh 20.
`COc1cccc(-c2cnc3c(NC=O)cc(-c4ccc(O)c(OC)c4)cn23)c1` gave Glyco luc inh 5, Wnt act 1 and esBAF inh -3.
Screening O=C1C(Cl)=C(Nc2ccccc2O)C(=O)N1c1ccccc1 returned Vif inh 4, Glyco luc inh 4, Wnt act 55*, esBAF inh 7 and PvdQ inh -4.
Cn1c(=O)cc(OCCCC(=O)NCc2ccccn2)c2ccccc21 was read as Vif inh 9, Glyco luc inh 13, Wnt act 14, esBAF inh -7 and PvdQ inh -4.

From PubChem BioAssay
